PAFAH2 FP inh: inhibitors of human PAFAH2; recombinant PAFAH2, FP-rhodamine activity probe, fluorescence polarization; inhibition, % at 3.39 µM; 340,000 tested, 0.99% active; Q99487;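 active = inhibition above the mean over all tested compounds plus 3 SD, cut at about 30% in these data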;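 also: inhibitors block probe labeling of enzyme so polarization drops; 0% = enzyme with DMSO and 100% = wells lacking PAFAH2 protein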
PAFAH1B2 FP inh: PAFAH1B2 (human) inhibition; inhibition, % at 3.39 µM; recombinant PAFAH1B2, FP-rhodamine activity probe, fluorescence polarization; 340,000 tested, 1.2% active; P68402;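 active = inhibition above the mean of all tested compounds plus 3 SD, cut at about 24% in these data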;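 also: 0% = enzyme with DMSO and 100% = wells lacking PAFAH1B2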
PAFAH1B3 FP inh: inhibitors of human PAFAH1B3; Q15102; recombinant PAFAH1B3, FP-rhodamine probe, fluorescence polarization; inhibition, % at 3.39 µM; 340,000 tested, 0.28% active; AID 492972;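 active = inhibition above the screen-wide average of all tested compounds plus 3 SD, cut at about 25% in these data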;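 also: 0% = enzyme with DMSO only and 100% = wells lacking PAFAH1B3 protein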
Target sequence (Q15102 whole entry, looked up): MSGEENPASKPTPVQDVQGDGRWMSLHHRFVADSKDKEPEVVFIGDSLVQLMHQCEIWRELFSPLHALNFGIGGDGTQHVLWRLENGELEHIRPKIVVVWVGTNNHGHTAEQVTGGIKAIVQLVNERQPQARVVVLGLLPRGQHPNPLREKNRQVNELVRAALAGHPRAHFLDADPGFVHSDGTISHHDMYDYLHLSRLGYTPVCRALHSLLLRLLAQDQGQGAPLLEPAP
Fam108B counter: blocks mouse Fam108B hydrolase in RBBP9 counter-screen. recombinant Fam108B, FP-Rh probe fluorescence polarization. 300,000 tested, 0.33% active. inhibition, % at 9.51 µM;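 active = inhibition above the screen mean inhibition plus 3 SD, computed separately per campaign, cut at about 18% in these data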;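 also: inhibitors lower polarization as less probe binds the enzyme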
pPAFAH FP inh: inhibitors of human plasma PAF acetylhydrolase (pPAFAH); Q13093; recombinant pPAFAH, FP-rhodamine probe fluorescence polarization; inhibition, % at 3.39 µM; 330,000 tested, 1.5% active; AID 463082;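 active = inhibition above the mean inhibition across the screen plus 3 SD, cut at about 25% in these data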;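 also: inhibitors block binding of the rhodamine activity-based probe so polarization drops; 0% = enzyme with DMSO and 100% = wells lacking pPAFAH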
Target sequence (Q13093 whole entry, looked up): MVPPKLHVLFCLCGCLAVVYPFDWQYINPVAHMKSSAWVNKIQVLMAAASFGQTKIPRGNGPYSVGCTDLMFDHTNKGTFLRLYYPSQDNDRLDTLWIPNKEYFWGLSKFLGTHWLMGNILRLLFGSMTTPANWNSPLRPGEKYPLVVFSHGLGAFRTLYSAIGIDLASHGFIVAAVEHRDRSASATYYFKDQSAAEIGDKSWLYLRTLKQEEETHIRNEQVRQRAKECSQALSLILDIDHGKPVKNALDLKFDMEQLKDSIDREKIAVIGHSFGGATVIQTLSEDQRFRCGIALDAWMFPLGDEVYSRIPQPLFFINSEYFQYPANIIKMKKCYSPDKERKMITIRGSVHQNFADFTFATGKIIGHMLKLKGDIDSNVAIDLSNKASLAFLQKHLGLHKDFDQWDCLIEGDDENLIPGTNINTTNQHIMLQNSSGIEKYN
PME-1 primary: PME-1 (human) inhibition | Q9Y570 | recombinant PME-1, FP-Rh probe fluorescence polarization | inhibition, % at 5.9 µM | 320,000 tested, 0.53% active | AID 2130;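 active = inhibition above the campaign mean of all compounds plus 3 SD, cut at about 26% in these data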;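 also: competitive labeling of PME-1 active site by serine hydrolase directed probe; 0% = PME-1 with DMSO and 100% = wells lacking PME-1 enzyme; inhibitors block probe labeling so polarization falls and inhibition rises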
PAFAH2 FP conf: PAFAH2 (human) inhibition, confirmed. inhibition, % at 3.39 µM. recombinant PAFAH2, FP-rhodamine activity probe, fluorescence polarization. shares compounds with PAFAH2 FP inh. 2,300 tested, 65% active;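 active = mean inhibition over three repeats above a set limit taken from the earlier primary screen, cut at about 30% in these data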;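 also: inhibitor blocks binding of rhodamine activity probe so polarization falls; 0% = enzyme with DMSO and 100% = wells lacking PAFAH2 protein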
The depositor's hits bear a star; . = not tested or not shown. Shown are actives, neighbours in structure and some others; about 2.8% of the full set was active somewhere.

SMILES | PAFAH2 FP inh | PAFAH1B2 FP inh | PAFAH1B3 FP inh | Fam108B counter | pPAFAH FP inh | PME-1 primary | PAFAH2 FP conf
CN(C)S(=O)(=O)c1cc(NC(=O)COC(=O)/C=C/c2ccco2)ccc1Cl | 58* | -9 | 0 | 5 | 7 | 5 | 70*
N#CCCC(CCC#N)C1=NCCc2ccccc21 | 1 | 0 | 1 | 2 | 3 | -2 | .
Cc1cc(C)cc(NC(=O)COC(=O)c2n[nH]c3ccccc23)c1 | 70* | 3 | 5 | -2 | -10 | -28 | 65*
CCOC(=O)c1n[nH]c2ccccc12 | -7 | 6 | 4 | 0 | 2 | -2 | .
COc1ccc(C(=O)OCC(=O)Nc2ccc3c(c2)OCO3)cc1S(=O)(=O)N1CCOCC1 | 82* | 3 | 4 | . | . | . | 82*
O=C(COC(=O)C1=Cc2ccccc2OC1)NCc1ccccc1 | 31* | 2 | 0 | 5 | 3 | 8 | 23
CNc1c(NS(=O)(=O)c2ccc(CC(C)C)cc2)c(=O)oc2ccccc12 | -24 | -11 | -27 | -13 | -5 | -5 | .
O=C(Cn1cc(S(=O)(=O)Cc2ccc([N+](=O)[O-])cc2)c2ccccc21)N1CCOCC1 | -11 | 1 | 10 | -5 | 1 | 7 | .
Cc1cc(-c2nnc(CCC(=O)NCCc3ccccc3F)o2)no1 | -5 | -9 | -2 | 5 | -5 | 4 | .
O=c1cc(-c2ccccc2)nc2cc(-c3ccc(F)cc3)[nH]n12 | 64* | 20 | 10 | 1 | 8 | -4 | 0
O=C(NC1CCN(C(=O)Nc2ccccc2Cl)CC1)c1ccccc1 | 0 | 4 | 5 | 8 | -2 | -2 | .
O=C(COC(=O)C1C2CC3OC(=O)C1C3C2)Nc1ccc(Br)cc1 (centres undefined) | 79* | -3 | 0 | 0 | 2 | -5 | 71*
O=C(COC(=O)c1cc(S(=O)(=O)NCc2ccccc2)ccc1O)c1cc2ccccc2o1 | 58* | 23 | 5 | -10 | 15 | -2 | 48*
Cc1cccc(-c2oc3ccccc3c2C#CCCO)c1 | 0 | 3 | 3 | 1 | 0 | -4 | .
CC(C)(C)c1ccc(/C=C2\Oc3cc(O)ccc3C2=O)cc1 | 47* | 11 | 5 | 2 | 16 | -31 | 36*
COc1ccc(/C=C/C(=O)OCC(=O)NCCNC(=O)COC(=O)/C=C/c2ccc(OC)cc2)cc1 | 0 | 2 | -6 | 1 | -1 | 3 | .
O=[N+]([O-])c1ccccc1/C=C/C=N/n1c(-c2ccccc2)n[nH]c1=S | -1 | -1 | 5 | 1 | 5 | 1 | .
CN(C)S(=O)(=O)c1ccc(C(=O)OCc2nnc(-c3ccccc3)o2)cc1 | 4 | 4 | 3 | -5 | 0 | 0 | .
CCN(CC)S(=O)(=O)c1cc(C(=O)OCC(=O)Nc2cccc(Br)c2)ccc1F | 32* | -8 | -8 | -31 | 15 | -47 | 22
CCOC(=O)c1ccc(-n2c(CCC(=O)O)ccc2-c2cccs2)cc1 | 4 | -4 | 5 | -1 | 8 | -5 | .
CCc1cccc(C)c1NC(=O)CN1C(=O)NC(C)(CCC(C)C)C1=O (centres undefined) | 1 | 7 | 3 | . | 4 | . | .
Cc1cccc(OCCCN2C(=O)C(=O)c3cc(C)ccc32)c1 | 2 | 6 | 4 | 1 | 11 | 3 | .
COc1ccc2oc(C(=O)OCC(=O)NC3CCCC3)c(C)c2c1 | 53* | -2 | 2 | 1 | 8 | 3 | 40*
CC(=O)N1CCOc2ccc(S(=O)(=O)NCCc3ccccc3)cc21 | 3 | 7 | 3 | 3 | 5 | 2 | .
Cc1c(Cc2ccccc2)sc(NC(=O)C(C)(C)C)c1C(N)=O | 1 | 1 | 1 | 0 | 4 | 6 | .
SMILES | PAFAH2 FP inh | PAFAH1B2 FP inh | PAFAH1B3 FP inh | Fam108B counter | pPAFAH FP inh | PME-1 primary | PAFAH2 FP conf
COc1ccc2c(Cl)c(C(=O)N/N=C/c3ccc4c(c3)OCO4)sc2c1 | 16 | -1 | -10 | -17 | 1 | -3 | .
O=C(COC(=O)/C=C/c1cccc(C(F)(F)F)c1)NC1CCS(=O)(=O)C1 (centres undefined) | 0 | 4 | -6 | . | 4 | -2 | .
O=C(COC(=O)c1n[nH]c2ccccc12)NC1CCCCC1 | 80* | -9 | 3 | . | -11 | . | 68*
O=C(NNC(=O)c1cccc(O)c1)Nc1ccc([N+](=O)[O-])cc1 | 49* | 4 | 7 | 6 | -3 | 2 | 1
O=C(OCc1nnc(-c2ccccc2)o1)C1=COCCO1 | 44* | 5 | 0 | 1 | 0 | 2 | 31*
N/C(Cc1ccc(Cl)cc1)=N\OC(=O)c1ccccc1 | 83* | 8 | 3 | -1 | 2 | -2 | 76*
O=C(Cc1ccccc1F)Nc1ccc(SC(F)F)cc1 | 1 | 5 | -3 | 0 | 8 | 5 | .
O=C(COC(=O)/C=C/c1ccccc1)Nc1cc(C(F)(F)F)ccc1N1CCOCC1 | 56* | -1 | 4 | 0 | 4 | 0 | 57*
COc1ccc(/C=C2/SC(c3ccc(C)cc3)=NC2=O)cc1OC | 38* | 3 | 3 | 4 | 4 | 6 | 26
COc1ccc(NC(=S)Nc2ccccc2)c(OC)c1 | 164* | 0 | 1 | 3 | -1 | 1 | -1
CCOc1ccccc1NS(=O)(=O)c1ccc2c(c1)N(C)CCO2 | 5 | 0 | -4 | -2 | -2 | 21 | .
O=C1/C(=C2\C(=O)N(Cc3ccc(F)cc3)c3ccccc32)SC(=S)N1CCS(=O)(=O)O | -1 | 4 | 5 | -2 | 6 | 2 | .
CCOc1cccc(-c2nc3c(s2)CCc2onc(-c4cccc([N+](=O)[O-])c4)c2-3)c1 | 1 | -2 | 4 | -4 | 3 | -1 | .
O=C(COC(=O)/C=C/c1ccc(S(=O)(=O)N2CCOCC2)cc1)Nc1ccccc1F | 60* | 6 | 10 | . | 9 | . | 42*
O=C(COC(=O)c1cccs1)Nc1cccc(Cl)c1 | 91* | 8 | 7 | . | 6 | 0 | 89*
O=S(=O)(Nc1cccc(CO)c1)c1cccs1 | . | . | . | -1 | 2 | -3 | .
CC(=O)Nc1ccc(S(=O)(=O)NCC(=O)OCC(=O)N2CCCCCC2)cc1 | 6 | 1 | -6 | . | 2 | -4 | .
COC(=O)c1ccc2c(=O)[nH]c(COC(=O)c3c(-c4ccccc4Cl)noc3C)nc2c1 | 0 | 4 | 2 | 1 | 6 | -6 | .
CC1CCCCC1NC(=O)COC(=O)/C=C/c1ccc2c(c1)OCO2 (centres undefined) | 79* | 6 | 5 | -2 | 12 | -4 | 84*
COc1cccc(C(=O)OCC(=O)NCCc2ccccc2)c1OC | 58* | -1 | 9 | 3 | 15 | 5 | 44*
CN(C)c1ccc(C(=O)OCc2ccc(Br)cc2)cc1 | 34* | 12 | -2 | 0 | 10 | 3 | 35*
Cc1ccc(S(=O)(=O)Nc2ccccc2C(N)=O)cc1 | 5 | 2 | 9 | -1 | -4 | 0 | .
O=C(COC(=O)c1ccc(Cl)nc1)Nc1ccc(Cl)cc1 | 36* | 3 | 4 | . | . | . | 33*
